51 compounds from ChEMBL document CHEMBL3988442, “University of Dundee, Small-Polar-MMV Screening Library” (2021) can be followed below.

The target in test [1] is T1, Aspartate--tRNA(Asp/Asn) ligase (Mycobacterium tuberculosis (strain ATCC 25618 / H37Rv)) (UniProt P9WFW3). Also: in the data most compounds retested in dose-response had high values.
T1 sequence (whole entry): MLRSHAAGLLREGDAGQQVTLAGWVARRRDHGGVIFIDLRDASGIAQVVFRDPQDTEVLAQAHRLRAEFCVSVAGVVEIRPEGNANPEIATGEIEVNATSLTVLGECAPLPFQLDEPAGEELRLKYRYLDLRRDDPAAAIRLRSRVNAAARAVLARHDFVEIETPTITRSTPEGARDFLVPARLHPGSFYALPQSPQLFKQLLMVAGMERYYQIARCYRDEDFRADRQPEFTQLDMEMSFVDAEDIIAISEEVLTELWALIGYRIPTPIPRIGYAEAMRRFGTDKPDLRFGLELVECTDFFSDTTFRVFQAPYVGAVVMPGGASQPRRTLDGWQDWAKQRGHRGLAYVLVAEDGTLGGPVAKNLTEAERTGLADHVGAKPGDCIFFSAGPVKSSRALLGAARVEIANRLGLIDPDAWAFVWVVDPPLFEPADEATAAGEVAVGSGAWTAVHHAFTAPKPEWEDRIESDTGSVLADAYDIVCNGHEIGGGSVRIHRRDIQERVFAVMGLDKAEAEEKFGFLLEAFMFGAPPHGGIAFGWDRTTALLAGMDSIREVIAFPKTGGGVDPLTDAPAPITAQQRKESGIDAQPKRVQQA
Briefly: Assay for Asp RNA synthetase-1 from Mycobacterium tuberculosis. It counts as functional. On the set-up: scale not given: direction of the effect not stated beside the values. The conditions noted are these: 30 µM.

The target of test [2] is Shiga toxin 2 (Escherichia coli O157:H7) (UniProt P09385+P09386). Briefly: E. coli 0.157:H7 Shiga Toxin SOP - stx2 screening assay. It counts as functional. To be noted: 30 µM. On the set-up: scale not given: direction of the effect not stated beside the values.

Regarding `O=C(N[C@@H]1CCNC[C@H]1O)c1ccc(F)c(Cl)c1`, the Percent Effect was -0.19% in test [1] and 12.3% in test [2].
In the case of `COc1c(CNCc2ccc(CN(C)C)cc2)c(C(C)C)nn1C`, the Percent Effect in test [1] worked out at 0.7%; in test [2] it was 16.1%.
The corresponding values for `O=C(NCc1ccccn1)Nc1cc(C(F)(F)F)c[nH]c1=O` are 1.37% and -24.9%.
The corresponding values for `CC(C)(C)c1noc(CN2CCCN(Cc3cccs3)CC2)n1` are -4.01% and -1.06%.
For `c1ccc(OCc2ccncc2)c(CNC2CCc3ncnn3C2)c1` (configuration not stated), the Percent Effect in test [1] is -3.54%; in test [2], -62.8%.
The corresponding values for `CC(Cn1ccnc1)NC(=O)N1CCN(Cc2cccnc2)CC1` (configuration not stated) are 0.189% and 6.15%.
The corresponding values for `COC(=O)C1CCN(C(=O)c2ccc(N(C)S(C)(=O)=O)c(C)c2)CC1` are -4.11% and -5.54%.
Regarding `COc1ccccc1CC(=O)NS(=O)(=O)c1cncc(Br)c1`, the Percent Effect was -6.19% in test [1] and 10.1% in test [2].
Take `Cc1ncsc1C(=O)NC1CCN(Cc2cccnc2)CC1`: the Percent Effect in test [1] was -7.07%; in test [2], -58.8%.
As for `CCn1cc(NC(=O)C2CCN(Cc3noc(C(C)C)n3)CC2)cn1`, the Percent Effect was 1.21% in test [1] and -21.2% in test [2].
Turning to `CCn1c(Cn2cncn2)nnc1C1CCN(Cc2ccc(C)o2)CC1`, the Percent Effect in test [1] is -3.48%; in test [2] it was 18.7%.
On to `CCN(Cc1nc(C(C)C)no1)Cc1cccs1`, for which the values for the Percent Effect in test [1] and in test [2] were 0.386% and -23.8%, respectively.
As for `CCc1noc(C(C)N2CCN(Cc3nnc(C4CC4)o3)CC2)n1` (configuration not stated), the Percent Effect in test [1] was -4.98%; in test [2], 10.9%.
Regarding `O=C(NS(=O)(=O)c1ccccc1Cl)c1cccc2c1OCCO2`, the figures for the Percent Effect in test [1] and in test [2] were -6.15% and -2.92%, respectively.
Consider `Cn1ccnc1N1CCN(C(=O)Cc2ccc(F)cc2)CC1`, for which the Percent Effect in test [1] is 3.25%; in test [2], -73%.
Turning to `CCc1nc(CC(=O)N2CCn3c(nnc3C(C)C)C2)cs1`, the Percent Effect was -0.367% in test [1] and -14.7% in test [2].
For the compound `CC(C)c1nc2n(n1)CC(NCc1nnnn1C1CC1)CC2` (configuration not stated), the Percent Effect in test [1] is 1.55%; in test [2] it was 8.39%.
Taken in the same sequence, the figures for `CC(c1ccc(Cl)cc1)N1CCN(CCS(C)(=O)=O)CC1` (configuration not stated) were -1.84% and 1.09%.
On to `COc1ccc(OC)c(CCNC(=O)NC(C)Cn2ccnc2)c1` (configuration not stated), for which the Percent Effect was -6.68% in test [1] and 31% in test [2].
Consider `COc1cccc(CN2C[C@@H]3COC[C@]3(COCc3ccncc3)C2)c1`, for which the Percent Effect is 2.95% in test [1] and 5.94% in test [2].
Taken in the same sequence, the figures for `Cc1cc(NC(=O)NCC(O)c2ccc(Cl)cc2Cl)n(C)n1` (configuration not stated) were -2.66% and 24.8%.
For the compound `Cc1cnn(C2CN(Cc3nc(-c4ccco4)no3)C2)c1`, the figures for the Percent Effect in test [1] and in test [2] were -7.28% and 10.9%, respectively.
Taken in the same sequence, the figures for `COCCN1CCC(CNC(=O)c2cc(C)cc(C)c2)C1` (configuration not stated) were -2.92% and -3.77%.
Turning to `COCCN1CCCN(C(=O)NC(C)Cn2cccn2)CC1` (configuration not stated), the Percent Effect is 1.3% in test [1] and -9.78% in test [2].
The corresponding values for `c1ccc(-c2cnc(CNC3CCCN(c4cccnn4)C3)o2)cc1` (configuration not stated) are -3.48% and 4.96%.
Consider `COc1ccc(CN2CC[C@H](NC(C)=O)[C@@H](O)CC2)c(OC)c1`, for which the Percent Effect in test [1] is 3.53%; in test [2], -14.9%.
`COc1cccc(N2CCN(C(=O)[C@H](O)C3CCCCC3)CC2=O)c1`: the figures for the Percent Effect in test [1] and in test [2] were -3.25% and -7.11%, respectively.
`O=C(NCCc1ccc(Cl)s1)NCc1nnc2n1CCC2`: the Percent Effect in test [1] was found to be 2.25%; in test [2] it was 22.9%.
The corresponding values for `COc1cc(N2C[C@H]3OCC[C@H]3[C@H](C(=O)NC3CC3)C2)ncn1` are 3.81% and -2.62%.
Taken in the same sequence, the figures for `Cc1ccc(CN2CCc3ncnc(-c4ccc(F)cc4)c3CC2)o1` were 5.12% and -19.5%.
Taken in the same sequence, the figures for `Cc1cc(C)n(C2CN(Cc3noc(-c4ccccc4)n3)C2)n1` were 4.04% and -51.5%.
`Cc1ccc(C)c(-c2csc(N)c2C#N)c1`: the Percent Effect in test [1] was 2.35%; in test [2], 4.18%.
Regarding `Cn1nc(C2CCCN(Cc3ccsc3)C2)c2nccnc21` (configuration not stated), the Percent Effect is -2.96% in test [1] and -14.3% in test [2].
For the compound `O=C1CCCc2nccc(-c3ccccc3)c21`, the Percent Effect was 1.6% in test [1] and -14.1% in test [2].
As to `CCCNC(=O)c1ccc2c(c1)C(=O)N(CC(C)C)C2=O`, the Percent Effect was found to be 1.59% in test [1] and 3.24% in test [2].
For `O=C(NCCN1CCOCC1)c1ccc(-n2ccc3ccccc32)s1`, the values for the Percent Effect in test [1] and in test [2] were 3.45% and -47.9%, respectively.
Turning to `Cc1ccsc1-c1nnc(C2CCN(Cc3ccc(F)cc3)CC2)o1`, the results for the Percent Effect in test [1] and in test [2] were -1.86% and -123%, respectively.
Take `CNC(=O)N1CCc2cc(C(=O)N(C)C)c(NCC3CC3)nc2CC1`: the figures for the Percent Effect in test [1] and in test [2] were 1.99% and -3.46%, respectively.
The corresponding values for `Cc1cc(NCc2cccnc2)n2nc(C)cc2n1` are -2.06% and 13.8%.
The corresponding values for `NC(=O)N1CCC2(CCN(Cc3cccc(F)c3)CC2)CC1` are -3.39% and -34.5%.
For `Cc1ccc(-c2cc(N)c(=O)n(CC(=O)NCC3CC3)n2)s1`, the Percent Effect amounted to 4.48% in test [1] and 3.54% in test [2].
The corresponding values for `CCn1cnnc1CNC(=O)N(C)Cc1ccc(F)c(F)c1` are -2.12% and 18.2%.
Taken in the same sequence, the figures for `Fc1cccnc1CN1CCCCC1c1ccn2ccnc2n1` (configuration not stated) were 1.4% and -17.1%.
As to `CCOc1ccnc(N2CCN(C(=O)c3cccnc3O)CC2)n1`, the Percent Effect in test [1] was -5.14%; in test [2], 6.95%.
As to `Cc1ccc(-c2nnc(CN3CCOC(Cn4cccn4)C3)o2)cc1` (configuration not stated), the figures for the Percent Effect in test [1] and in test [2] were -0.257% and -10.3%, respectively.
Take `CNc1cccc(C2CCCN(C(C)=O)C2)n1` (configuration not stated): the results for the Percent Effect in test [1] and in test [2] were 7.52% and 23.2%, respectively.
As for `OC(CN1CCC(c2ccn[nH]2)CC1)c1cccc(F)c1` (configuration not stated), the Percent Effect in test [1] was -4.71%; in test [2] it was -2.5%.
The corresponding values for `CN(Cc1cnn(C)c1)C(=O)NCc1csc(Br)c1` are 4.08% and 32.1%.
The corresponding values for `Cc1ccc(C(=O)N2CCN(CCCSCC#N)CC2)o1` are 3.17% and -67.1%.
Taken in the same sequence, the figures for `NS(=O)(=O)CCNC(=O)C1(c2ccc(Br)cc2)CC1` were 1.66% and -28.2%.
`CC(C)N(C)C(=O)CN1CCCC(c2ccc(C(=O)O)cc2)C1` (configuration not stated): the Percent Effect in test [1] was -0.982%; in test [2] it was 5.69%.
